Among the data in the supplement of paper PMC10981050 are cell viability values, retold here.

The test has as its system OCI-AML2. Put plainly: cell viability relative to vehicle control; higher = less cytotoxic. To be noted: 10 µM; SRSF2 genotype: wt/wt. An outline of the steps:
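Four leukaemia lines, as CRISPR-edited mutant clones and isogenic wild-type clones, were tested against Selleck bioactive, kinase and epigenetic probe libraries after removal of identity-inconsistent compounds. Cells were exposed to a single 10 µM dose for 48 h, and CellTiter-Glo luminescence was then read. Viability was calculated relative to the on-plate vehicle control.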
By cell viability is commonly meant a read-out of living cells in per cent, often relative to untreated cells. As to `N[C@@H]1CN(c2c(F)cc3c(=O)c(C(=O)O)cn([C@@H]4C[C@@H]4F)c3c2Cl)CC12CC2` [Sitafloxacin hydrate], the cell viability worked out at 107%.
For the compound `COC(=O)C1=C(C)NC(C)=C(C(=O)OC(C)C)C1c1cccc2nonc12` (stereo not drawn) [Isradipine (Dynacirc)], the cell viability came to 99.5%.
As for `O=C(Nc1nccs1)C(c1cc(F)ccc1O)N1Cc2ccccc2C1=O` (stereo not drawn), the figure is 100%; as for `Nc1cc(F)ccc1NC(=O)/C=C/c1cnn(C/C=C/c2ccccc2)c1`, 87.4%; as for `C=C1[C@H](O)C[C@H]2[C@@H](/C=C(\C)C(=O)[C@@]3(O)C[C@H](C)[C@H](O)[C@@H]3[C@H]1O)C2(C)C`, 101%.
As for `O=C(Nc1cccc(C(F)(F)F)c1)Nc1cc(S(=O)(=O)NC2CC2)ccc1-c1ccsc1`, the figure is 95%; as for `CC(C)(NS(=O)(=O)c1ccc2c(Cl)cnc(N=C(N)N)c2c1)C(=O)O`, 117%.
As for `C[C@]12CCC3=C4CCC(=O)C=C4CC[C@H]3[C@@H]1CC[C@@]2(O)CC#N` [Dienogest], the figure is 106%; as for `Cc1ccc(NS(=O)(=O)c2ccc3c(c2)C2C=CCC2C(c2ccc(C(=O)O)cc2)N3)cc1C` (stereo not drawn), 117%.
Take `CC(=O)O[C@]1(C(C)=O)CC[C@H]2[C@@H]3C[C@H](C)C4=CC(=O)C=C[C@]4(C)[C@@]3(F)[C@@H](O)C[C@@]21C` [Fluorometholone Acetate]: the cell viability came to 113%.
As for `Cc1cccc(-c2[nH]c(C(C)(C)C)nc2-c2ccc3nccnc3c2)n1`, the figure is 115%; as for `COc1ccc(Cn2ccc3ccc(C(=O)NO)cc32)cc1`, 75.5%.
As to `COc1cc(C(=O)O)ccc1NC(=O)[C@@H]1N[C@@H](CC(C)(C)C)[C@](C#N)(c2ccc(Cl)cc2F)[C@H]1c1cccc(Cl)c1F` [Idasanutlin (RG-7388)], the cell viability was determined as 118%.
